GALR2 blocker: GALR2 (human) receptor antagonism; AID 828; inhibition, % at 4 µM; 140,000 tested, 0.39% active; GALR2-expressing cells, antagonist mode; in the data active means inhibition above about 27%;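 further: cells stimulated with galanin 1-16 at roughly its EC80; 0% = agonist challenge control and 100% = basal control without agonist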
S1P2 blocker: S1P2 (human) receptor antagonism; cell-based S1P2 antagonist assay, inhibition at 5 uM; inhibition, % at 5 µM; 97,000 tested, 0.21% active; in the data active means inhibition above about 45%;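 further: CRE beta-lactamase reporter cells expressing human S1P2 stimulated with S1P; 0% = agonist at EC80 alone and 100% = agonist plus reference antagonist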
Target sequence (O95136 whole entry, looked up): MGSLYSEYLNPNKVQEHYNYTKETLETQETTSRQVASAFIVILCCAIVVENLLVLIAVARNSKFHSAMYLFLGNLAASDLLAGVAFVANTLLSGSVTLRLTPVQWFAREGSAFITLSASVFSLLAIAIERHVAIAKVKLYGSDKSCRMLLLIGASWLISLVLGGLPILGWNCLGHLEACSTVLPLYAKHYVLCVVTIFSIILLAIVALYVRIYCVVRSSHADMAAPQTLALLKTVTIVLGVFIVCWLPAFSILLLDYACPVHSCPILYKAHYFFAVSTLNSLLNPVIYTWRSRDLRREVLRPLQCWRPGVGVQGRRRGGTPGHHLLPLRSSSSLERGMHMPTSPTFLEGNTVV
S1P2 agonist: activates the human S1P2 receptor | S1P2-expressing cell line, agonist reporter read-out | activation, % at 4.5 µM | 97,000 tested, 0.46% active | AID 729; in the data active means activation above about 16%;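 further: 0% = vehicle low control and 100% = maximal reference agonist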
GALR2 agonist: GALR2 (human) receptor agonism | 140,000 tested, 0.48% active | activation, % (test concentration not listed) | GALR2-expressing cells, agonist activation read-out; in the data active means activation above about 5%, passing the limit was not always enough;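 further: 0% = vehicle buffer wells and 100% = reference agonist at full effect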
SDO1 yeast rescue: restores growth of sdo1-depleted yeast; S. cerevisiae sdo1-depleted JHY4D growth rescue, OD600 30 h; active compounds read high; pdr5 snq2 efflux-pump mutant strain; z-score at 10 µM; 140,000 tested, 0.21% active; AID 817;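 active means z-score above 3 at both the 24 hr and the 30 hr optical density reads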;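 further: z-score against mean and SD of all compound wells on the same plate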
FAK blocker: FAK (human) kinase inhibition; biochemical FAK kinase activity assay; 97,000 tested, 0.84% active; Q05397; inhibition, %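 (tested at 7 µM)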; in the data active means inhibition above about 19%;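 further: 0% = DMSO and 100% = reference compound high control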
SDO1 rescue DR: confirmation of growth rescue in SDO1-depleted yeast, bone marrow failure. shares compounds with SDO1 yeast rescue. S. cerevisiae JHY4D (SDO1-depleted) growth rescue, OD600, 30 h; active compounds read high; efflux-deficient strain, SNQ2 and PDR5 mutated. OD recovery (test concentration not listed). 440 tested, 44% active. AID 949;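 active means yeast growth recovered at 30 hours, either rising with dose fitted slope above 0.001 or with average optical density gain above 0.07, some results past the limit were not filed as active; inactive means growth falling with dose or no effect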;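 further: gain in OD600 from 0 h to 30 h averaged across all seven doses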
* marks the source's active call; other numbers are inactive results; . = no result shown. The list is not random: actives were taken first. Their share in the collection is about 1.9%.

SMILES	GALR2 blocker	S1P2 blocker	S1P2 agonist	GALR2 agonist	SDO1 yeast rescue	FAK blocker	SDO1 rescue DR
CCO/N=C(/C)c1c(O)c(C)c(-c2ccccc2)n(-c2ccccc2)c1=O	-8.0	-24.6	-1.3	-1.4	-0.23	0.9	.
CCS(=O)(=O)Nc1ccc(-c2nnc(SCC(=O)c3ccc(NC(C)=O)c(OC)c3)o2)cc1	-4.8	-3.1	-1.9	-2.2	2.72	11.0	0.061
COc1ccc2nc(SC(C(=O)c3ccccc3)c3ccccc3)nc(C)c2c1 (stereo not given)	-6.6	.	.	0.9	1.41	.	0.0665
Cc1nc(Nc2ccc(S(N)(=O)=O)cc2)oc1C	-16.3	9.8	-3.3	-2.6	6.49*	2.2	0.0499
Cc1cc2c(c(=O)n1Cc1cccnc1)C(c1ccccc1)C(C#N)=C(N)O2 (stereo not given)	-6.8	12.8	-2.1	-1.9	5.76*	4.5	0.0673
CC(=O)N(c1c(C)n(C)n(-c2ccccc2)c1=O)C1(C(=O)NC2CCCCC2)CCCCC1	-3.7	3.5	-7.6	-1.4	0.61	0.0	.
NC(=O)CCn1nc(-c2ccc(Cl)cc2)c2ccccc2c1=O	2.2	-3.6	-5.3	-1.9	4.26*	-1.1	0.0766*
CC(=O)C1C(c2ccc(F)cc2)C2C(C)=NN=C2CC1(C)O (stereo not given)	-0.5	.	.	-0.7	9.66*	.	0.0723*
Cc1ccc(S(=O)(=O)N2CC=C(c3ccc(F)cc3)CC2)cc1	3.0	.	.	0.1	7.12*	.	0.0304
COc1cc(/C=N/NC(=O)c2ccoc2C)ccc1O	17.0	.	.	-1.9	2.59	.	0.074*
Clc1ccc(Oc2nc(N3CCOCC3)nc(N3CCOCC3)n2)cc1	-7.6	-4.8	-3.3	-0.6	-0.96	-1.1	.
O=C(COC(=O)Cc1cccs1)Nc1ccccc1	-0.2	14.4	-4.7	-1.5	1.3	2.8	0.0344*
C=CCOC(=O)Nc1c(C(=O)OC)[nH]c2ccccc12	-1.5	7.8	-2.6	-2.3	3.87*	-1.8	0.0291
Cc1ccc(S(=O)(=O)NC2c3cccc4cccc(c34)C2Sc2nc(C)cc(C)n2)cc1 (stereo not given)	12.6	.	.	-0.6	-0.48	.	.
O=C(N/N=C/c1ccccc1OCC(=O)N1CCCC1)C(=O)Nc1ccccc1F	-8.4	.	.	-0.1	0.66	.	.
CC(=O)NCC(=O)OCC(=O)c1ccc(Br)cc1	3.9	.	.	0.5	0.33	.	.
Oc1ccc(N=Nc2cccc(C(F)(F)F)c2)cc1C=Nc1ccc(N2CCOCC2)cc1	-20.2	.	.	0.5	-0.79	.	.
Cc1ccnc(NC(=O)c2sc3ccccc3c2Cl)c1	3.9	.	.	-1.5	3.91*	.	0.128*
O=C(CCCn1c(=O)[nH]c2cc(Cl)ccc2c1=O)NCCCN1CCCC1	3.8	-2.3	-1.8	-2.7	1.38	-0.2	.
COc1ccc2cc(/C(C)=N/NC(=O)c3cc(-c4cccnc4)nc4ccccc34)ccc2c1	15.7	.	.	0.0	1.01	.	.
COc1cccc(-c2nnc(NC(=O)c3ccc4ncsc4c3)o2)c1	4.3	.	.	-0.3	-0.52	.	.
O=C1C(c2ccncc2)N(CCC2=CCCCC2)C(=O)CN1C1CCCCC1 (stereo not given)	7.1	7.9	-7.3	-2.0	0.22	-0.8	.
Cc1cccc2nc(-c3ccccc3)nc(N[C@@H](CO)c3ccccc3)c12	-0.1	.	.	-0.3	-2.11	.	.
Cc1ccc(SCCC(=O)Nc2ccccc2C(=O)N2CCOCC2)cc1	1.6	.	.	-0.1	4.07*	.	0.0497
COc1cccc(CN(C)C(=O)c2ccc3nccnc3c2)c1	-1.6	-12.9	-2.3	-1.4	0.2	2.2	.
SMILES	GALR2 blocker	S1P2 blocker	S1P2 agonist	GALR2 agonist	SDO1 yeast rescue	FAK blocker	SDO1 rescue DR
CCN=C1S/C(=C\c2cn(CC)c3ccccc23)C(=O)N1CC	-7.0	.	.	1.1	7.89*	.	0.0918*
Cc1cc(=O)[nH]c2ccccc12	-1.2	10.1	-4.1	-2.0	1.56	5.5	.
CC(C)c1ccc(NC(=O)C2CCCN(S(=O)(=O)c3cnc[nH]3)C2)cc1 (stereo not given)	-10.9	17.2	-1.3	-0.9	1.31	-2.2	0.0475
CC(=O)c1ccc(NC(=O)c2ccc(COc3ccccc3[N+](=O)[O-])o2)cc1	10.9	.	.	-0.4	1.89	.	0.0965*
O=C(Cc1cccs1)Nc1ccc(-c2nnc(-c3ccccc3)o2)cc1	8.3	18.0	-4.9	-3.0	.	-1.8	.
COc1ccc(/C(C)=N/Nc2ncc(Cl)cc2Cl)c(O)c1	14.1	.	.	-0.9	0.28	.	.
Brc1ccc(NC2=Nc3ccccc3CC2)cc1	6.5	13.4	-2.2	-1.1	13.3*	1.9	0.0751*
O=C(CCCOc1ccc(Cl)cc1Cl)N/N=C/c1cccc([N+](=O)[O-])c1	3.1	.	.	-0.8	1.32	.	0.0593

Screening results deposited in PubChem by several laboratories.
